A selection: hits, their analogues and other compounds. The true share with any hit is near 4.5%.
BJeLR lethal: MLPCN primary cell-based screen for lethality selective to Ras in HRASV12 cells. BJeLR (HRASV12) viability, CellTiter-Glo ATP luminescence, 48 h. inhibition, % (concentration not given with the values). AID 1554, 2009. 300,000 compounds, 0.17% hits; in the data active = inhibition above about 50%; inconclusive = no clear call, values can overlap the other calls
PrP 5UTR inh: inhibition of PrP 5' UTR reporter expression; inhibition, % (concentration not given with the values); cell-based PrP 5' UTR mRNA reporter, plate reader; 340,000 compounds, 0.35% hits; AID 488862, 2010; in the data active = inhibition above about 52%; also: 0 = median of the neutral control wells
GDH-TPI counter-1: GDH-TPI coupling enzyme inhibitors, primary screen, artefact control for M. tuberculosis FBA inhibitor project, biochemical, absorbance, full deck; 360,000 compounds, 1.2% hits; GDH-TPI coupled enzyme counterscreen, NADH absorbance; AID 588335, 2011; inhibition, % at 4.8 µM; in the data active = inhibition above about 30%;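 also: 0% = DMSO wells and 100% = wells lacking the enzyme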
PrPC surface inh: inhibitors of human cell surface prion protein PrPC, primary screen, cell-based, TR-FRET. TR-FRET read-out. inhibition, % at 13.8 µM. 370,000 compounds, 0.43% hits. AID 720596, 2013; in the data active = inhibition above about 24%; also: 0% = median of the test wells and 100% = reference compound wells
PfHsp40 yeast: rescue of yeast from PfHsp40 toxicity, primary screen, S. cerevisiae, ATP luminescence. S. cerevisiae expressing PfHsp40, growth rescue. AID 504582, 2011. growth rescue, % at 12.5 µM. 340,000 compounds, 0.68% hits; in the data active = growth rescue above about 28%, passing the limit was not always enough; inconclusive = no clear call, values can overlap the other calls;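 also: yeast W303a lacking pdr1 and pdr3 grown in galactose medium; growth measured after three days at 30 °C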
Mtb FBA inh: Mtb FBA enzyme inhibitors, primary screen, biochemical, fluorescence, strain H37Rv | Fructose-bisphosphate aldolase (Mycobacterium tuberculosis (strain ATCC 25618 / H37Rv)), … | purified M. tuberculosis FBA, fluorescence read-out | inhibition, % at 1 µM | 360,000 compounds, 2.3% hits | AID 588726, 2011;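 also: 0% = vehicle and 100% = reference inhibitor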
Target sequence (P9WQA3 whole entry, looked up): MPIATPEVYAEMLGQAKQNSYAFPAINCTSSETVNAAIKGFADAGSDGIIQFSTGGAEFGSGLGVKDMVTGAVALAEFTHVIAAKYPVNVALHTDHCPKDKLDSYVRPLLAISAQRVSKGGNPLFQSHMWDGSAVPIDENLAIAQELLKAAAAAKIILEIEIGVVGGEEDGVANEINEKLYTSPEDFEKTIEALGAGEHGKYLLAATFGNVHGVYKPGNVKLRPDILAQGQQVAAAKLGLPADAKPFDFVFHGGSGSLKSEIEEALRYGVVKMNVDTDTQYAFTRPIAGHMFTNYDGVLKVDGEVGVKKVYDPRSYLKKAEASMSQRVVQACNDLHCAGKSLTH
Mtb FBA confirm: M. tuberculosis aldolase blockers, biochemical, fluorescence, strain H37Rv, confirmation; shares compounds with Mtb FBA inh; purified M. tuberculosis FBA, fluorescence read-out; inhibition, % at 1 µM; 5,600 compounds, 78% hits;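 also: 0% = vehicle wells and 100% = reference inhibitor wells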
GDH-TPI counter-2: GDH-TPI coupling enzyme inhibitors, artefact control for M. tuberculosis FBA inhibitor project, biochemical, fluorescence, high throughput | shares compounds with Mtb FBA inh | GDH-TPI coupled enzyme counterscreen | inhibition, % at 1 µM | 5,600 compounds, 81% hits | AID 652141, 2013; in the data active = inhibition above about 10%
Numbers without * were called inactive; ? = inconclusive; · = no result shown; + = active, no number. Rule as the data show it, unless noted: active = inhibition above about 27%; inactive = the rest.

SMILES	BJeLR lethal	PrP 5UTR inh	GDH-TPI counter-1	PrPC surface inh	PfHsp40 yeast	Mtb FBA inh	Mtb FBA confirm	GDH-TPI counter-2
CCOC(=O)N1CCN(C(=O)CCCn2nnnc2CN2CCC(C)CC2)CC1	10	-14	4	5	1	1	·	·
CCOC(=O)C1CCN(c2nc(C)cc(C)c2C#N)CC1	-1	-20	0	7	0	28*	170*	124*
CCC(=O)c1ccc(/C=C/c2nc3ccccc3n2C)o1	-12	-96	11	-12	1	83*	-5	-5
Cc1[nH]nc2c1C(c1ccc(O)cc1)C1=C(CC(C)(C)CC1=O)N2 (stereo not given)	-7	-12	24	0	1	7	·	·
COc1cc2ccnc(C=NO)c2cc1OC	·	·	13	-20	·	42*	122*	95*
Cc1ccc2nc(N/N=C/c3ccccc3F)nc(-c3ccccc3)c2c1	0	-33	15	-3	2	52*	5	-2
O=c1c([N+](=O)[O-])c(Cl)c2ccccc2n1Cc1ccccc1	·	·	·	-1	·	·	·	·
CCNC(=O)/C(C#N)=C/c1c(N2CCOCC2)nc2ccccn2c1=O	-3	-31	5	-7	-1	42*	176*	136*
Cc1ccc(OCCNC(=O)c2ccccc2N)cc1	12	19	2	0	-1	49*	+	191*
COc1ccccc1/C=C/CN1CCNC(=O)C1CC(=O)NCCc1cnccn1 (stereo not given)	-3	-26	9	1	19	4	·	·
COC(=O)C1=CN(C(C)c2ccccc2)C=C(C(=O)OC)C1c1cc(OC)c(OC)c(OC)c1 (stereo not given)	5	-11	13	1	17	71*	52*	48*
CC1CC(NC(=O)c2cc3c(=O)n4ccccc4nc3n2C)CC(C)(C)C1 (stereo not given)	12	-9	7	-2	0	72*	71*	62*
CCOC(=O)c1sc2ncnc(N3CCN(c4ccc(OC)cc4)CC3)c2c1C	-6	-13	6	7	4	1	·	·
O=C(O)CC/C(=C\c1ccc(N2CCOCC2)c([N+](=O)[O-])c1)c1nc2ccccc2s1	12	-11	25	1	12	-6	·	·
CCC1(C)Cc2ccccc2-c2nc(SC)[nH]c(=O)c21 (stereo not given)	2	-21	5	-4	-2	4	·	·
CC(C)(NC(=O)c1cc(Cl)c2ccccc2c1O)C(=O)O	4	·	15	10	1	56*	66*	57*
Cc1cc(NC(=O)CCCC(=O)NCc2cccs2)no1	-5	-70	-8	-4	-1	57*	88*	62*
COc1ccc(-c2nc3n(c2C)Cc2ccccc2-3)cc1	-11	-51	7	-6	-1	111*	101*	93*
C[n+]1c(-c2ccccc2)cc(-c2ccc(Cl)cc2)cc1-c1ccccc1	13	-31	-5	-10	1	71*	79*	69*
O=C(NCc1cccnc1)c1ccc(-c2cc3ccccc3oc2=O)cc1	66*	-55	16	-40	0	54*	3	1
O=C1CCC(CNc2ccccc2)N1c1ccccc1 (stereo not given)	·	·	·	5	·	·	·	·
Nc1c(C(=O)NCc2ccc3c(c2)OCO3)nnn1Cc1ccc(Br)cc1	0	-16	11	0	3	-1	·	·
CC(C)NC(=O)NC(=O)COC(=O)c1cccc(S(=O)(=O)N2CCCCC2)c1	-12	-3	-6	9	-1	-1	·	·
Cc1cc(C)c(C#N)c(N2CCCC(C(N)=O)C2)n1 (stereo not given)	-4	-7	-3	8	0	57*	+	+
CC(C)(C)CSc1nnc(-c2cccnc2)n1Cc1ccccc1	·	·	·	0	·	·	·	·
SMILES	BJeLR lethal	PrP 5UTR inh	GDH-TPI counter-1	PrPC surface inh	PfHsp40 yeast	Mtb FBA inh	Mtb FBA confirm	GDH-TPI counter-2
O=C(N[C@@H]1C[C@@H]2O[C@@H](CO)CC[C@@H]2O[C@@H]1CCc1ccc(-c2ccccc2)cc1)c1cnccn1	·	·	·	-6	·	·	·	·
CC(C)(C)Sc1ccc2nc3c(n2c1)CCCC3	-1	-19	-1	3	14	30*	95*	56*
Cc1ccc(CNC(=O)CN(Cc2cccs2)C(=O)C2(C)CC(=O)N=C3C=CC=CN32)cc1 (stereo not given)	-13	-22	14	-2	0	80*	51*	39*
CCOC(=O)[C@@]12CN(C(=O)OC(C)(C)C)CC=C1N(Cc1ccc(OC)cc1)C(=O)[C@H]2CC(=O)NCc1cccs1	·	·	·	12	·	·	·	·
c1ccc2c(c1)[nH]c1c(N3CCN(C4CCCCC4)CC3)ncnc12	5	-65	7	1	1	33*	40*	22*
COc1cc(/C=N/NC2=NCCCCC2)ccc1O	1	-18	30	2	-2	0	·	·
CCCCn1nnnc1C(c1cc2ccccc2o1)N1CCOCC1 (stereo not given)	·	·	·	7	·	·	·	·
CC(=O)Nc1cc(-c2ccccc2Cl)cn2c(-c3ccc(S(C)(=O)=O)cc3)cnc12	·	·	12	-4	·	42*	+	183*
COC(=O)[C@@H]1[C@@H](C(=O)OC)C2(c3ccccc3-c3ccccc32)N(c2ccc(Cl)cc2)N1C#N	33	-1	13	23	-1	0	·	·
COc1ccc(-c2nc(C#N)c(NCc3cccnc3)o2)cc1OC	-9	-30	14	3	2	30*	53*	39*
Cc1cc(=O)oc2cc(NC(=O)C(CCCN=C(N)N)NC(=O)OCc3ccccc3)ccc12 (stereo not given)	-1	-9	18	4	0	37*	38*	23*
O=C(COc1ccc2c(c1)oc(=O)c1ccccc12)NCCCN1CCOCC1	13	-5	5	-3	1	98*	93*	78*
CCCCn1nc2cc(C(=O)N(CC)c3ccc(OC)cc3)ccc2c1OCC	4	-33	3	4	1	28*	112*	87*
CCC(=O)NC(C)c1cc(Cl)c2ccccc2c1O (stereo not given)	·	-10	-4	0	0	9	·	·
CC(C)n1ncc2c(C(=O)Nc3ccccc3SCC(N)=O)cc(C3CC3)nc21	·	·	9	-4	·	-2	·	·
CCOCCCNCc1ccc(OC)cc1	7	-31	10	-8	1	1	·	·
